In the library only some 19% were active in any assay of this set; here they are far more common.
HT1080NT lethal: kills 2HG-producing HT-1080-NT fibrosarcoma cells; HT-1080-NT fibrosarcoma viability, CellTiter-Glo ATP luminescence, 48 h; Potency, µM (doses to about 46.1 µM), without a hit: at the top dose activity, negative = less viability, usual class: cytotoxic; hit rate 1.6% among 360,000; AID 686970;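 note: NT is the 2HG producing partner of a matched IDH1 knockdown line; potency is the fitted concentration of half-maximal effect; 0% = DMSO-treated cells and -100% = media-only wells without cells; nearly all actives have a fitted effect of over 55% in size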
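Viability of the 2HG-overproducing fibrosarcoma line after 48 hours of compound exposure at 37 degrees C was determined by luminescence with CellTiter-Glo, and concentration-effect curves were then fitted and categorized.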
IL1B secr inh: inhibitors of inflammasome signaling (IL-1 beta secretion); AID 743279; THP-1 LPS/ATP IL-1B secretion, AlphaLISA, 16 h; hits give low values; hit rate 4.7% among 360,000; activity change, % at 57.5 µM; in the data active = activity change below about -50%; inconclusive = mostly about -30% to -49%
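Secreted IL-1B measured by AlphaLISA bead assay after 16 h compound exposure of THP-1 cells; compounds (final up to 57.5 uM) added 1 h before LPS (250 ng/mL) and ATP (1.25 mM) stimulation; lower signal means less secretion.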
ELG1 DNA repair: blocks ELG1-dependent DNA repair in HEK293T cells; HEK293T ELG1-luciferase reporter, luminescence, 16 h; DNA damage induced by 5-fluorouridine; Potency, µM (series often up to 46.1 µM), inactives show top-dose activity change, negative = inhibition, usual class: inhibitors; hit rate 2.3% among 330,000; note: potency is the fitted concentration of half-maximal effect; nearly all actives have a fitted effect of over 55% in size
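DMSO vehicle served as the neutral condition. Each well held 2,000 cells given 5-fluorouridine plus compound; after 16 hr at 37 °C/5% CO2, ONE-Glo was added and luciferase measured 30 min later.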
TDP1 cell CPT: growth inhibition of DT40 Tdp1-/-;hTDP1 cells with camptothecin (screen for TDP1 inhibitors) | chicken DT40 Tdp1-/-;hTDP1 cells + 20 nM CPT, ATP luminescence, 48 h | Potency, µM (titrated, usually from 46.2 µM), for inactives: at the top dose activity change, negative = growth inhibition, usual class: inhibitors | hit rate 12% among 420,000 | AID 686979; note: potency is the fitted concentration of half-maximal effect; nearly all actives have a fitted effect of over 55% in size
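Chicken DT40 Tdp1-/- cells stably complemented with human TDP1 were seeded at 400 cells/well in medium containing 20 nM camptothecin, exposed to pin-transferred compounds, and grown at 37 °C for at least 48 hr. Viability was read as ATP luminescence.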
HT1080 IDH1KD tx: kills HT-1080 cells with IDH1 knockdown; HT-1080 IDH1 knockdown viability, ATP luminescence, 48 h; hit rate 2% among 360,000; Potency, µM (series often up to 46.1 µM), inactives show at the highest dose activity, negative = toxicity, hits mostly cytotoxic;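 note: potency is the fitted concentration of half-maximal effect; 0% = DMSO wells and -100% = cell-free medium wells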
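Cytotoxicity counter-line: IDH1KD HT-1080, 48 h, CellTiter-Glo. Curves classed by r2, magnitude and activity.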
DT40 TDP1 no CPT: qHTS for Inhibitors of human tyrosyl-DNA phosphodiesterase 1 (TDP1): qHTS in cells in absence of CPT. AID 686978, 2013. hit rate 15% among 420,000. DT40 Tdp1-/- hTDP1 cells, no CPT, ATP luminescence, 48 h. Potency, µM (series often up to 46.2 µM), for inactives: at the highest dose activity change, negative = growth inhibition, actives largely listed as inhibitors; note: potency is the fitted concentration of half-maximal effect; nearly all actives have a fitted effect of over 55% in size
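A cellular qHTS used chicken DT40 cells lacking endogenous Tdp1 but carrying stably transfected human TDP1. Compounds were applied without camptothecin, and cell growth kinetics were judged by ATP-dependent luminescence after ≥48 hr.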
The depositor's hits bear a star; i = inactive; ? = inconclusive; nt = no result shown. Unless noted, calls come from the whole dose curve; as a rule, active = well fitted curve in the direction sought with a large enough effect; inconclusive = small, poorly fitted or top-dose-only effect, or another doubt; inactive = no such curve, though single readings can be large; an effect the other way counts as inactive or inconclusive. Unless noted, % is set by controls: 0 for no effect and ±100 for the full control effect.

SMILES	HT1080NT lethal	IL1B secr inh	ELG1 DNA repair	TDP1 cell CPT	HT1080 IDH1KD tx	DT40 TDP1 no CPT
CC(C)(C)c1ccc(S(=O)(=O)N2CCC(c3ccncc3)CC2)cc1	nt	nt	nt	13µM*	nt	8.2µM*
Cc1ccc(NC(=O)CN2C(=O)CC(c3ccc(C)c(C)c3)=Nc3ccccc32)cc1	nt	nt	nt	20.6µM*	nt	18.4µM*
CSc1ccc(/C=C2/C(C)=C(CC(=O)O)c3cc(F)ccc32)cc1	nt	nt	nt	-21.2%	nt	-7.2%
COc1cc(/C=C2/C(=O)ON=C2c2ccccc2)ccc1O	-12.6%	-105.2*	?	23.1µM*	-7.4%	18.4µM*
CC(C)(C)OC(=O)N/N=C/c1cccn1-c1ccc([N+](=O)[O-])cc1	-26.1%	-10.9	-25.1%	9.6%	6.5%	-11.4%
O=C(C1CCCN(S(=O)(=O)c2cccc3nonc23)C1)N1CCN(c2ccccc2Cl)CC1 (centres undefined)	-0.5%	-50.5*	23.1µM*	23.1µM*	-22.0%	16.4µM*
Cc1ccc(C)c2[nH]c(=O)c(C(c3nnnn3C(C)(C)C)N3CC=C(c4ccc(F)cc4)CC3)cc12 (centres undefined)	-12.4%	-15.0	7.31µM*	?	-20.6%	16.4µM*
COc1ccc2c(c1)c1c(c(=O)n(CCc3ccccc3)c(=O)n1Cc1ccccc1)n2C	nt	nt	nt	-2.4%	nt	-8.2%
Cc1cc(C)c2sc(N3CCN(C(=O)c4ccc(N(C)C)cc4)CC3)nc2c1	nt	nt	nt	?	nt	14.6µM*
O=S(=O)(c1ccc(NC(=S)Nc2ccccc2)cc1)N1CCOCC1	16.1%	40.6	-0.5%	-8.6%	18.4%	-26.6%
Cc1cc(S(=O)(=O)NCc2ccncc2)c(C)cc1Br	-27.3%	0.0	?	8.2µM*	-19.0%	5.8µM*
O=C(Nc1ccc(Cl)c(Cl)c1)Nc1nnc(CSc2ccccc2)s1	-4.2%	?	?	2.59µM*	-0.9%	5.17µM*
CCc1nc2ccccc2c2nc3ccccc3n12	-26.8%	-0.6	-10.1%	?	?	-16.1%
Nc1ccc(C(=O)N/N=C\c2ccc(OC(=O)c3ccccc3Cl)cc2)cc1	-4.6%	-16.0	?	-16.5%	-1.4%	-13.2%
Fc1ccc(Oc2nc(-c3ccccn3)nc3ccccc23)cc1	-23.2%	nt	?	4.61µM*	?	5.8µM*
CN(c1ccccc1C(=O)Nc1cccc(Br)c1)S(=O)(=O)c1ccccc1	0.8%	?	?	?	-7.7%	?
Cc1ccc(S(=O)(=O)NNC(=O)CCC(=O)Nc2ccccc2Cl)cc1	-1.7%	-12.8	17.5%	-3.8%	-0.2%	-3.8%
O=[N+]([O-])c1ccc(O)c(/C=N/NC(=S)Nc2ccc(Cl)cc2Cl)c1	?	118.8	2.91µM*	16.4µM*	23.1µM*	20.6µM*
O=C(OCC(O)CO)c1ccccc1Nc1ccnc2cc(Cl)ccc12 (centres undefined)	-15.3%	-82.8*	?	?	-19.6%	?
Cn1nc(C(C)(C)C)cc1C(=O)NNC(=O)c1cccc(Cl)c1	?	39.6	7.3µM*	?	?	?
CC(C)c1ccc(C2=CC(c3ccc(C(C)C)cc3)n3nnnc3N2)cc1 (centres undefined)	nt	nt	nt	14.6µM*	nt	14.6µM*
Cc1cc(NS(=O)(=O)c2ccc(NC(=O)CCCOc3cccc(C)c3C)cc2)no1	-22.6%	i	-2.2%	-2.3%	-14.3%	-10.8%
Cc1cccc(S(=O)(=O)N2CCn3cccc3C2C)c1 (centres undefined)	3.5%	-10.2	0.0%	-17.7%	1.7%	-15.4%
